# Assay results reported in PubChem BioAssay (EPA / NIEHS).
# Several values for one entry are separate records, joined by “and”; a condition that tells them apart may be missing. Equal entries are not always repeated. Some structures have more than one record in an assay (separate samples or runs), and their calls can disagree. Activity calls are given as the source filed them. Rule for the calls: active = hit-call score of the fitted dose curve at least 0.9, where 1 is the maximum; inactive = score below 0.9.
# Read-out: urokinase plasminogen activator (uPA), PLAU (gene 5328)
# Test: BSK_KF3CT_uPA: BioMAP Diversity Plus: KF3CT Assay for urokinase plasminogen activator (uPA) Biomarker Activity (AID 2283075)
# Settings: primary human keratinocytes with fibroblasts; actives raise or lower the signal
# Method in brief: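 ELISA readout of uPA, analyzed for signal gain or loss relative to DMSO, from a human primary keratinocyte–foreskin fibroblast co-culture measured 24 h after chemical treatment.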
# E-selectin (Homo sapiens), sequence (P16581 whole entry, looked up): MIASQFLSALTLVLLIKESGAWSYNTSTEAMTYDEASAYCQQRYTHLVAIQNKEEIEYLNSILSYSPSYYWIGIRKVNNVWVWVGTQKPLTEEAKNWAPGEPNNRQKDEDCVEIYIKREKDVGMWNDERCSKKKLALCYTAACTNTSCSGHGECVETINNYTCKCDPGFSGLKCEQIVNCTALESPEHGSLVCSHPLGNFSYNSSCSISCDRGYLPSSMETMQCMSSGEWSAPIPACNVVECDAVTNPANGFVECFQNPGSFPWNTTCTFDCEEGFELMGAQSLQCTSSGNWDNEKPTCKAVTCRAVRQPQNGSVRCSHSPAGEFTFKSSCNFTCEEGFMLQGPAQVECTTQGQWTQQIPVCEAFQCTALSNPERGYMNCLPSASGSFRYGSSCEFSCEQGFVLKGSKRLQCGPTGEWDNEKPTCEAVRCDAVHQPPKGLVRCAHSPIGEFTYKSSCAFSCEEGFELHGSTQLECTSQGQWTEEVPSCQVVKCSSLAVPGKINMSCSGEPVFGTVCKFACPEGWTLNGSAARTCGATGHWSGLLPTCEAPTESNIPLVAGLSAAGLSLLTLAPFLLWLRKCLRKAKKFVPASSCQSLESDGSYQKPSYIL
SMILES,outcome,AC50
O=C(O)C(F)(F)C(F)(F)C(F)(F)C(F)(F)F,inactive,
C=C(C)C(=O)OCCC(F)(F)C(F)(F)C(F)(F)C(F)(F)C(F)(C(F)(F)F)C(F)(F)F,inactive,
C=CC(=O)OCC(F)(F)C(F)(F)C(F)(F)C(F)(F)COC(=O)C=C,,33.8 µM (active) and 37 µM (active)
CCCCCCCCC(F)(F)C(F)(F)C(F)(F)C(F)(F)C(F)(F)C(F)(F)F,inactive,
FC(F)(I)C(F)(F)C(F)(F)C(F)(F)I,,49.5 µM (active) and 45.8 µM (active) and 54 µM (active)
FC(F)(F)C(F)(F)C(F)(F)N(C(F)(F)C(F)(F)C(F)(F)F)C(F)(F)C(F)(F)C(F)(F)F,inactive,
O=C(O)C(F)(F)C(F)(F)C(F)F,inactive,
COC(=O)CCC(F)(F)C(F)(F)C(F)(F)C(F)(F)F,inactive,
FC(F)(F)C(F)(F)C(F)(F)C(F)(F)C(F)(F)C(F)(F)CC1CO1 (configuration not stated),inactive,
FC(F)(F)C(F)(F)C(F)(F)C(F)(F)C(F)(F)C(F)(F)C(F)(F)C(F)(F)CCS,inactive,
OCCCC(F)(F)C(F)(F)C(F)(F)F,inactive,
O=S(=O)(OCCOC(F)(F)F)C(F)(F)F,inactive,

# Read-out: CD40, CD40 (gene 958)
# Test: BSK_LPS_CD40: BioMAP Diversity Plus: LPS Assay for CD40 Biomarker Activity (AID 2283076)
# Settings: primary human HUVEC with PBMC; actives raise or lower the signal
# Method in brief: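 Using a multiplexed primary human co-culture (umbilical vein endothelium plus PBMC), CD40 was read by ELISA 24 h after dosing, with cytotoxicity tracked by sulforhodamine B staining of parallel cultures and activity fitted bidirectionally versus DMSO.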
SMILES,outcome,AC50
O=C(O)C(F)(F)C(F)(F)C(F)(F)C(F)(F)F,inactive,
OCC(F)(F)C(F)(F)C(F)(F)C(F)(F)C(F)(F)C(F)(F)F,inactive,
C=C(C)C(=O)OCCC(F)(F)C(F)(F)C(F)(F)C(F)(F)C(F)(C(F)(F)F)C(F)(F)F,inactive,
O=P(O)(O)OCCC(F)(F)C(F)(F)C(F)(F)C(F)(F)C(F)(F)C(F)(F)F,inactive,823 nM (active)
O=S(=O)(OCC(F)F)C(F)(F)F,inactive,
O=C(CC(=O)C(F)(F)C(F)(F)F)C(F)(F)F,inactive,
C=CC(=O)OCC(F)(F)C(F)(F)C(F)(F)C(F)(F)COC(=O)C=C,,12.2 µM (active) and 18.5 µM (active)
CCCCCCCCC(F)(F)C(F)(F)C(F)(F)C(F)(F)C(F)(F)C(F)(F)F,inactive,
N=C(N)C(F)(F)C(F)(F)C(F)(F)C(F)(F)C(F)(F)C(F)(F)C(F)(F)F,inactive,41500 nM (active)
O=C(O)C(F)(F)C(F)(F)F,inactive,
FC(F)(I)C(F)(F)C(F)(F)C(F)(F)I,inactive,
FC(F)(F)C(F)(F)C(F)(F)C(F)(F)C(F)(F)C(F)(F)C(F)(F)C(F)(F)F,inactive,
FC(F)(F)C(F)(F)C(F)(F)N(C(F)(F)C(F)(F)C(F)(F)F)C(F)(F)C(F)(F)C(F)(F)F,inactive,
FC(F)(F)C(F)(F)CNCC(F)(F)C(F)(F)F,inactive,
FC(F)(F)C(F)(F)C(F)(F)C(F)(F)C(F)(F)C(F)(F)CCS,inactive,
O=C(O)C(F)(F)C(F)(F)C(F)(F)F,inactive,
O=C(O)C(F)(F)C(F)(F)C(F)(F)C(F)(F)C(F)(F)C(F)(F)C(F)(F)C(F)(F)Cl,inactive,
O=C(O)C(F)(OC(F)(F)C(F)(OC(F)(F)C(F)(OC(F)(F)C(F)(F)C(F)(F)F)C(F)(F)F)C(F)(F)F)C(F)(F)F (configuration not stated),inactive,

SMILES,outcome,AC50
FC(F)(Br)C(F)(F)C(F)(F)C(F)(F)C(F)(F)C(F)(F)Br,inactive,
O=C(O)C(F)(F)C(F)(F)C(F)F,inactive,
O=C(O)C(F)(OC(F)(F)C(F)(OC(F)(F)C(F)(F)C(F)(F)F)C(F)(F)F)C(F)(F)F (configuration not stated),inactive,
CCCCC(CC)COP(=O)(O)OCC(CC)CCCC (configuration not stated),inactive,
C=CC(F)(F)C(F)(F)C(F)(F)C(F)(F)C(F)(F)C(F)(F)C(F)(F)C(F)(F)F,inactive,
COC(=O)CCC(F)(F)C(F)(F)C(F)(F)C(F)(F)F,inactive,
C=CC(=O)OCC(F)(F)C(F)(F)C(F)(F)C(F)(F)C(F)(F)C(F)(F)C(F)(F)F,inactive,
FC(F)(F)C(F)(F)C(F)(F)C(F)(F)C(F)(F)C(F)(F)CC1CO1 (configuration not stated),inactive,
FC(F)(F)C(F)(F)C(F)(F)C(F)(F)C(F)(F)C(F)(F)C(F)(F)C(F)(F)CCS,inactive,
OCC(F)(F)C(F)(F)C(F)(F)C(F)(F)C(F)(F)C(F)F,inactive,
FC1CC(F)(F)C(F)(F)C1(F)F (configuration not stated),inactive,
FC(F)(F)C(F)(F)C(F)(F)CI,inactive,
NC(=O)C(F)(F)C(F)(F)C(F)(F)C(F)(F)F,inactive,
C=CC(F)(F)C(F)(F)C(F)(F)C(F)(F)C(F)(F)C(F)(F)C(F)(F)C(F)(F)C=C,inactive,
OCC(F)(F)C(F)(F)C(F)(F)C(F)F,inactive,
OCC(F)(F)C(F)(F)C(F)(F)F,inactive,
OCCCC(F)(F)C(F)(F)C(F)(F)F,inactive,
O=S(=O)(OCCOC(F)(F)F)C(F)(F)F,inactive,

# Read-out: E-selectin (Homo sapiens) (UniProt P16581)
# Test: BSK_LPS_Eselectin: BioMAP Diversity Plus: LPS Assay for Eselectin Biomarker Activity (AID 2283077)
# Settings: primary human HUVEC with PBMC; actives raise or lower the signal
# Method in brief: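 Dose chemical onto LPS-driven HUVEC/PBMC co-culture; after 24 h, run ELISA for E-selectin; fit up- and down-going responses relative to DMSO control.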
SMILES,outcome,AC50
O=C(O)C(F)(F)C(F)(F)C(F)(F)C(F)(F)F,inactive,
OCC(F)(F)C(F)(F)C(F)(F)C(F)(F)C(F)(F)C(F)(F)F,inactive,
C=C(C)C(=O)OCCC(F)(F)C(F)(F)C(F)(F)C(F)(F)C(F)(C(F)(F)F)C(F)(F)F,inactive,
O=P(O)(O)OCCC(F)(F)C(F)(F)C(F)(F)C(F)(F)C(F)(F)C(F)(F)F,inactive,
O=S(=O)(OCC(F)F)C(F)(F)F,inactive,
O=C(CC(=O)C(F)(F)C(F)(F)F)C(F)(F)F,inactive,
C=CC(=O)OCC(F)(F)C(F)(F)C(F)(F)C(F)(F)COC(=O)C=C,,17.3 µM (active) and 17.6 µM (active)
CCCCCCCCC(F)(F)C(F)(F)C(F)(F)C(F)(F)C(F)(F)C(F)(F)F,inactive,
N=C(N)C(F)(F)C(F)(F)C(F)(F)C(F)(F)C(F)(F)C(F)(F)C(F)(F)F,inactive,
O=C(O)C(F)(F)C(F)(F)F,inactive,
FC(F)(I)C(F)(F)C(F)(F)C(F)(F)I,inactive,
FC(F)(F)C(F)(F)C(F)(F)C(F)(F)C(F)(F)C(F)(F)C(F)(F)C(F)(F)F,inactive,
FC(F)(F)C(F)(F)C(F)(F)N(C(F)(F)C(F)(F)C(F)(F)F)C(F)(F)C(F)(F)C(F)(F)F,inactive,
FC(F)(F)C(F)(F)CNCC(F)(F)C(F)(F)F,inactive,
FC(F)(F)C(F)(F)C(F)(F)C(F)(F)C(F)(F)C(F)(F)CCS,inactive,
O=C(O)C(F)(F)C(F)(F)C(F)(F)F,inactive,
O=C(O)C(F)(F)C(F)(F)C(F)(F)C(F)(F)C(F)(F)C(F)(F)C(F)(F)C(F)(F)Cl,inactive,30 µM (active)
O=C(O)C(F)(OC(F)(F)C(F)(OC(F)(F)C(F)(OC(F)(F)C(F)(F)C(F)(F)F)C(F)(F)F)C(F)(F)F)C(F)(F)F (configuration not stated),inactive,

SMILES,outcome,AC50
FC(F)(Br)C(F)(F)C(F)(F)C(F)(F)C(F)(F)C(F)(F)Br,inactive,
O=C(O)C(F)(F)C(F)(F)C(F)F,inactive,
O=C(O)C(F)(OC(F)(F)C(F)(OC(F)(F)C(F)(F)C(F)(F)F)C(F)(F)F)C(F)(F)F (configuration not stated),inactive,
CCCCC(CC)COP(=O)(O)OCC(CC)CCCC (configuration not stated),inactive,
C=CC(F)(F)C(F)(F)C(F)(F)C(F)(F)C(F)(F)C(F)(F)C(F)(F)C(F)(F)F,inactive,
COC(=O)CCC(F)(F)C(F)(F)C(F)(F)C(F)(F)F,inactive,
C=CC(=O)OCC(F)(F)C(F)(F)C(F)(F)C(F)(F)C(F)(F)C(F)(F)C(F)(F)F,inactive,
FC(F)(F)C(F)(F)C(F)(F)C(F)(F)C(F)(F)C(F)(F)CC1CO1 (configuration not stated),inactive,
FC(F)(F)C(F)(F)C(F)(F)C(F)(F)C(F)(F)C(F)(F)C(F)(F)C(F)(F)CCS,inactive,
OCC(F)(F)C(F)(F)C(F)(F)C(F)(F)C(F)(F)C(F)F,inactive,
FC1CC(F)(F)C(F)(F)C1(F)F (configuration not stated),inactive,
FC(F)(F)C(F)(F)C(F)(F)CI,inactive,
NC(=O)C(F)(F)C(F)(F)C(F)(F)C(F)(F)F,inactive,
C=CC(F)(F)C(F)(F)C(F)(F)C(F)(F)C(F)(F)C(F)(F)C(F)(F)C(F)(F)C=C,inactive,
OCC(F)(F)C(F)(F)C(F)(F)C(F)F,inactive,
OCC(F)(F)C(F)(F)C(F)(F)F,inactive,
OCCCC(F)(F)C(F)(F)C(F)(F)F,inactive,
O=S(=O)(OCCOC(F)(F)F)C(F)(F)F,inactive,
